Only some compounds are listed: those with a hit (about 3.8% of all), similar ones and a draw of the others.
FBA Mtb inh: inhibitors of M. tuberculosis fructose-bisphosphate aldolase. P9WQA3. purified M. tuberculosis FBA, fluorescence read-out. inhibition, % at 1 µM. 2.3% of 360,000 active. AID 588726
Target sequence (P9WQA3 whole entry, looked up): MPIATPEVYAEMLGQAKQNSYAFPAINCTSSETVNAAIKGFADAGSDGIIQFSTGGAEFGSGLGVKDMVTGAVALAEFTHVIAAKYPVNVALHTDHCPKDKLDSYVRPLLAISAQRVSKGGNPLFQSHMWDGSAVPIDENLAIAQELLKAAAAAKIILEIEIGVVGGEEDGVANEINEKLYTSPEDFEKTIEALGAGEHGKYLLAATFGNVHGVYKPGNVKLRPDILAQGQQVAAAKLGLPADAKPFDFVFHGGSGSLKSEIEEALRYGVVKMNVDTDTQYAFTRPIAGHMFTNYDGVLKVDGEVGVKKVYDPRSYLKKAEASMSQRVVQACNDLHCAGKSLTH
PrPC surface inh: cell surface PrPC inhibition, primary TR-FRET screen; 0.43% of 370,000 active; inhibition, % at 13.8 µM; AID 720596; P04156; TR-FRET read-out; in the data active means inhibition above about 24%
Yp Topo-I inh: Y. pestis Topo-I inhibition via cleavage products. Y. pestis Topo-I cleavage product accumulation, plate reader. activity, % at 10 µM. 0.064% of 360,000 active. AID 504884; in the data active means activity above about 50%, passing the limit was not always enough
PrP 5UTR inh: inhibition of PrP 5' UTR reporter expression | inhibition, % (concentration not given with the values) | cell-based PrP 5' UTR mRNA reporter, plate reader | 0.35% of 340,000 active | AID 488862; in the data active means inhibition above about 52%
Mtb hypoxia rep: Mtb hypoxia fluorescent reporter inhibition | AID 1159583 | 0.1% of 300,000 active | M. tuberculosis hypoxia-regulated fluorescent reporter, fluorescence | fluorescence inhibition, % (concentration not given with the values); in the data active means fluorescence inhibition mostly above about 23%, no sharp cut-off; inactive means mostly below about 17%
GDH-TPI counter-1: GDH-TPI coupled enzyme inhibition counter-screen | AID 588335 | inhibition, % at 4.8 µM | GDH-TPI coupled enzyme counterscreen, NADH absorbance | 1.2% of 360,000 active; in the data active means inhibition above about 30%
Mtb FBA inh conf: Mtb FBA inhibition, confirmed | shares compounds with FBA Mtb inh | inhibition, % at 1 µM | purified M. tuberculosis FBA, fluorescence read-out | 78% of 5,600 active
GDH-TPI counter-2: counter-screen for M. tuberculosis FBA inhibitors: GDH-TPI coupled enzyme inhibition; shares compounds with FBA Mtb inh; GDH-TPI coupled enzyme counterscreen, fluorescence; inhibition, % at 1 µM; 81% of 5,600 active; in the data active means inhibition above about 10%
Hits are given with their value; i = inactive; nt = not tested or not shown; + = active, no number; ! = a repeat was not active. Unless noted, no stated cut-off is given here; in the data, active means inhibition above about 27%; inactive means the rest.

SMILES | FBA Mtb inh | PrPC surface inh | Yp Topo-I inh | PrP 5UTR inh | Mtb hypoxia rep | GDH-TPI counter-1 | Mtb FBA inh conf | GDH-TPI counter-2
COC(=O)Nc1c(-c2ccccc2)nc2ccc(C)cn12 | 65 | i | i | i | nt | i | 120 | 116
Cc1ccc(-c2cc(-c3ccccc3)[nH]c(=S)c2C#N)cc1 | i | i | i | i | i | i | nt | nt
COc1ccc2ccccc2c1C1NC(=O)c2ccccc2N1 (stereo unspecified) | 44 | i | i | i | nt | i | 102 | 74
CC(=O)Nc1ccc(S(=O)(=O)NCCc2cn3nc(C)c(C)nc3n2)cc1 | 43 | i | i | i | i | i | 59 | 49
CCC(=O)c1ccccc1OCCN1CCN(Cc2ccccc2)CC1 | i | i | i | i | i | i | nt | nt
CCOc1cc(-c2nc3ccccn3c2NCC2CCCO2)ccc1O (stereo unspecified) | i | i | i | i | i | i | nt | nt
CCc1c(C)c2ccc(OCC(=O)OC(C)C)c(C)c2oc1=O | i | i | i | i | i | i | nt | nt
O=C(NN=Cc1ccccc1)c1ccco1 | nt | nt | nt | nt | i | nt | nt | nt
COc1ccc2c(C)cc(=O)oc2c1C | 54.3 | i | i | i | nt | i | + | 195.7
COc1cc2c(cc1OC)-c1cc(Nc3ccccc3)nc(=O)n1CC2 | i | i | i | i | i | i | nt | nt
Cc1ccc(C(=O)NN=Cc2ccc3c(c2)OCO3)cn1 | nt | nt | nt | nt | i | nt | nt | nt
Cc1nnc(NC(=O)c2ccc(N3CCCC3=O)cc2)s1 | i | i | i | i | i | i | nt | nt
CCN1CCCC1CNC(=O)c1cc2c(-c3ccc(Cl)cc3)nn(C)c2s1 (stereo unspecified) | i | nt | i | i | nt | i | nt | nt
Cc1cc(NCCN2CCOCC2)n2c(nc3ccccc32)c1C#N | 58 | i | i | i | nt | i | 104 | 81
CN(C)CCCN(C(=O)c1ccc(S(=O)(=O)N(C)C2CCCCC2)cc1)c1nc2ccc(F)cc2s1 | i | i | i | i | i | i | nt | nt
CCc1c(C)c2ccc(OCC(=O)N(C)C)c(C)c2oc1=O | 75.6 | i | i | i | i | i | + | +
Cc1cc(/C=C(\C#N)C(=O)O)c(C)n1CCC(C)C | i | i | i | i | i | i | nt | nt
COc1ccc(C(=O)NCCNc2nc3ccc(C)cc3cc2C#N)cc1 | 47 | i | i | i | i | i | 55 | 42
CCC(C)Sc1ccc(-c2nc3ccc(C)cn3c2NCc2ccccc2)cc1 (stereo unspecified) | 37.8 | i | i | i | i | i | 93.8 | 74.5
CC(C)n1c(O)c(/C=C2\C=NN=C2c2ccccc2)sc1=S | 56 | i | i | i | nt | i | 199 | 135
COc1ccc(CC(=O)NN=Cc2cc(Br)c(O)c(Br)c2)cc1 | nt | nt | nt | nt | i | nt | nt | nt
Cc1nc2cc3ccccc3cc2c(=O)[nH]1 | 67 | i | i | i | i | i | i | i
COc1cc(CCCNC(CN)Cc2ccccc2)cc(OC)c1OC (stereo unspecified) | nt | nt | nt | nt | i | nt | nt | nt
Cc1cc(=O)oc2c(C)c(OC(C)C(=O)NCCN3CCOCC3)ccc12 (stereo unspecified) | i | i | i | i | i | i | nt | nt
CCN(CC(=O)Nc1ccc2c(c1)OCCO2)S(=O)(=O)c1ccc(C)cc1 | i | i | i | i | i | i | nt | nt
SMILES | FBA Mtb inh | PrPC surface inh | Yp Topo-I inh | PrP 5UTR inh | Mtb hypoxia rep | GDH-TPI counter-1 | Mtb FBA inh conf | GDH-TPI counter-2
COc1ccc2cc3cc(C(=O)N4CCN(Cc5ccc6c(c5)OCO6)CC4)oc3nc2c1 | 59 | i | i | i | nt | 46 | + | +
CC(=O)N(C(C)=O)c1ncc2c([nH]c3ccccc32)c1C#N | 38.5 | i | i | i | i | i | + | 189.3
O=C(NCCCN1CCOCC1)c1cc(-c2ccc3c(c2)OCO3)nc2ccccc12 | i | i | i | i | i | i | nt | nt
COc1cccc(-c2c(-c3cc(OC)cc(OC)c3)n(C)c3ccc(-c4ccc5cc[nH]c5c4)cc23)c1 | 34 | i | i | i | i | 33 | 58 | 43
O=C(O)C1=CC(c2coc3ccccc3c2=O)CC(OCCCCO)O1 (stereo unspecified) | nt | nt | nt | nt | i | nt | nt | nt
COC(=O)Nc1c(-c2ccccc2)nc2ccccn12 | 75 | i | i | i | i | i | 188 | 140
CC(C)C(OC(=O)c1ccco1)C(=O)NCc1ccc2c(c1)OCO2 (stereo unspecified) | 74 | i | i | i | i | i | 135 | 84
COC(OC)c1ccc(C#N)c(=O)[nH]1 | 58 | i | i | i | i | i | i | i
Cc1ccc(C2Nc3ccccc3C(=O)N2CCCN2CCOCC2)cc1 (stereo unspecified) | 59 | i | i | i | i | i | 102 | 108
CC(O)C(C(=O)N1CCNCC1)n1cc(C(N)CCCCN)nn1 (stereo unspecified) | nt | nt | nt | nt | i | nt | nt | nt
O=C(Nc1nc2ccccc2[nH]1)c1ccccc1OC(F)F | i | i | i | i | i | i | nt | nt
COc1ccc(C(=O)NN=C(C)CC(=O)NC2CCCCC2)c(OC)c1 | nt | nt | nt | nt | i | nt | nt | nt
Cc1cc(NC(=O)COc2ccccc2)n(-c2ccccc2)n1 | i | i | i | i | i | i | nt | nt
COC(=O)C1=C(C)N(CCc2cc(OC)c(OC)c(OC)c2)C(=O)NC1c1ccccc1 (stereo unspecified) | nt | nt | nt | nt | i | nt | nt | nt
CCC1C(=O)n2nc(-c3ccccc3)cc2N=C1C (stereo unspecified) | 40 | i | i | i | i | i | + | 145
CCc1nnc(NN=Cc2cccs2)n1N | nt | nt | nt | nt | i | nt | nt | nt
CC1(C)CC(=O)C2=C(C1)NC(Nc1nc3ccccc3o1)=NC21CCCC1 | i | i | i | i | i | i | nt | nt
O=C(Cn1c2ccc(F)cc2c2nc3n(c(=O)c21)CCS3)NCC1CCCO1 (stereo unspecified) | 30 | i | i | i | i | i | 62 | 55
O=C(CN1C(=O)c2ccccc2S1(=O)=O)c1ccccc1 | i | i | i | i | nt | i | nt | nt
O=C(Nc1nc2ccccc2[nH]1)c1ccc(F)cc1 | i | i | i | i | i | i | nt | nt
OC1c2c(F)cccc2N=C2CCCCCN21 (stereo unspecified) | 48 | i | i | nt | nt | i | 141 | 138
CCn1c(=N)c(S(=O)(=O)c2ccccc2)cc2c(=O)n3ccccc3nc21 | i | i | i | i | i | i | nt | nt
COC(=O)c1ccccc1NC(=O)N1CCN(c2ccccc2F)CC1 | i | i | i | i | i | i | nt | nt
CCOC(=O)C(=NNc1ccccc1)Sc1nnnn1-c1ccc(C)cc1 | nt | nt | nt | nt | i | nt | nt | nt
Cc1ccc(C2=NOC3(CC(=O)N(c4ccc(C)cc4)C3=O)C2)cc1 (stereo unspecified) | 29 | i | i | i | i | i | 43 | 38
Fc1cccc(NC(=S)Nc2cccc3ccccc23)c1 | 67 | i | i | i | i | i | + | +
COc1ccc(CCNC(=O)C2CCN(C(=O)c3ccccc3C)CC2)cc1 | 49 | i | i | i | i | i | i | i
CC(C)CC(NC(=O)c1nc[nH]c1C(=O)N1CCC(C)CC1)C(=O)OC(C)(C)C (stereo unspecified) | nt | nt | nt | nt | i | nt | nt | nt
O=C(C1=CC(c2ccc(C(F)(F)F)cc2)CC(OCc2ccc(CO)cc2)O1)N1CCN(Cc2ccc3c(c2)OCO3)CC1 (stereo unspecified) | nt | nt | nt | nt | i | nt | nt | nt
